Holding throughout (test): DAPPL (digital affinity profiling via proximity ligation, sequencing); 10 mM Tris-HCl pH 7.5, 50 mM NaCl, 1 mM DTT, 4% glycerol, room temperature, 30 min; GST-TFs on glutathione beads, 16-mer random dsDNA library, 0.1% formaldehyde crosslink after washing; high values mean tight binding
Holding throughout (conditions): protein: recombinant; tags: N-terminal GST; dsDNA, one strand shown

One assay concerns the target T1, FLI1 (Homo sapiens, UniProt Q01543 1-452).
T1 sequence: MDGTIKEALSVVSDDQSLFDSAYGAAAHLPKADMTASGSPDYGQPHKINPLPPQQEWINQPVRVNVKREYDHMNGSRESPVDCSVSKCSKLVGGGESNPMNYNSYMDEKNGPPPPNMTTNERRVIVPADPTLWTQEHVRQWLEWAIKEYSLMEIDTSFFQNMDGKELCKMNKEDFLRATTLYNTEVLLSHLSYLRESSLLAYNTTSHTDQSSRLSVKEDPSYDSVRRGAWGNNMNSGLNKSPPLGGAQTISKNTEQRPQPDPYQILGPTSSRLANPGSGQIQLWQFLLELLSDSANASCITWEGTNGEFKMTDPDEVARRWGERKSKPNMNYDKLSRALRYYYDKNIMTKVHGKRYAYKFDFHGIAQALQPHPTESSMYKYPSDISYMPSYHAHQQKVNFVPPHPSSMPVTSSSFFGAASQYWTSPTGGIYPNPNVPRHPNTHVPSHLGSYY
The method, boiled down:
(§1)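 GST fusions of human transcription factors were expressed in yeast and captured with glutathione beads. Once given DNA barcodes and pooled alongside a tag-only sample, they were incubated for 30 min at room temperature with 200 nmole of a random double-stranded 16-mer DNA library in Tris/NaCl/DTT/glycerol buffer, then washed, crosslinked (0.1% formaldehyde), proximity-ligated, PCR-amplified and sequenced on an Illumina NextSeq500. The binding signal of each hexamer is its read frequency for a factor divided by its frequency for the tag-only sample.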

The target of another assay is T2, ELK1 (Homo sapiens, UniProt P19419 1-428).
T2 sequence: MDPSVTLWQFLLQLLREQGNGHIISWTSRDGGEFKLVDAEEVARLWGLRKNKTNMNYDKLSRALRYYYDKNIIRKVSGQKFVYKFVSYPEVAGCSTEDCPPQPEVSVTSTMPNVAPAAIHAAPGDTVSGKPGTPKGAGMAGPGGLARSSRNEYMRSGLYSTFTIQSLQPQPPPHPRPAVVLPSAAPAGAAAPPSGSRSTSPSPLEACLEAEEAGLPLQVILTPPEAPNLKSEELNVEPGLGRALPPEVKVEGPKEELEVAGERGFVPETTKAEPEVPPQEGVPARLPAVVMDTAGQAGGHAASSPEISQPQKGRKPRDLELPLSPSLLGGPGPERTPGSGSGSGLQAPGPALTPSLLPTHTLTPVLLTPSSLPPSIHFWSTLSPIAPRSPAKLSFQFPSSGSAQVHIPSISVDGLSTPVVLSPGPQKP
The method, boiled down:
as §1

A further assay addresses T3, GABPA (Homo sapiens, UniProt Q06546 1-454).
T3 sequence: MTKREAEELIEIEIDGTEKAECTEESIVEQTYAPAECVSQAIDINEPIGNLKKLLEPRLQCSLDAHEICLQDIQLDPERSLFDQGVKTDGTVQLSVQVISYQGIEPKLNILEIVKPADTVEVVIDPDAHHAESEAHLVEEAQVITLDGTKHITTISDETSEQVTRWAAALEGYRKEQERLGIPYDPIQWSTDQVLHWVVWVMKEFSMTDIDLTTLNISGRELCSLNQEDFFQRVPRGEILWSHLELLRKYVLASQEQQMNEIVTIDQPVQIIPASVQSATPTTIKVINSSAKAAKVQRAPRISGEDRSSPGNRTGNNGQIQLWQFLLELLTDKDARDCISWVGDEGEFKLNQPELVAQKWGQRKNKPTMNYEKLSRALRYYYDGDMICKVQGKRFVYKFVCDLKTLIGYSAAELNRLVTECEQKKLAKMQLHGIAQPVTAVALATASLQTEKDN
The method, boiled down: as §1

For another assay, the target named is T4, ERG (Homo sapiens, UniProt P11308 1-479).
T4 sequence: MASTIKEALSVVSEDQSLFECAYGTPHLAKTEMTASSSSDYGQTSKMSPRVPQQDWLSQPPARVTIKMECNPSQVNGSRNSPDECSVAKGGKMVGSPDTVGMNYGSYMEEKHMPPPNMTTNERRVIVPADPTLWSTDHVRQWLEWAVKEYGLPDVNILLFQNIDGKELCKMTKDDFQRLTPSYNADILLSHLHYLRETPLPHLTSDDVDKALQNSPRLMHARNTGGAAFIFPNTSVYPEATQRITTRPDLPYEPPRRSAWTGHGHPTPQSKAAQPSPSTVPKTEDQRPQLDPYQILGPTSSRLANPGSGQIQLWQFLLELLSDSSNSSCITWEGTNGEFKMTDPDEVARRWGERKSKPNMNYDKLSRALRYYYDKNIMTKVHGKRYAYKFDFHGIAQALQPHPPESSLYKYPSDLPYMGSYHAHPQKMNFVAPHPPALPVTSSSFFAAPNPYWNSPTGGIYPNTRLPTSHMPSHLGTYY
The method, boiled down: as §1

The next assay deals with ELF1 (Homo sapiens, UniProt P32519 1-619). The method, boiled down: as §1
A further assay deals with T5, EHF (Homo sapiens, UniProt Q9NZC4 1-300).
T5 sequence: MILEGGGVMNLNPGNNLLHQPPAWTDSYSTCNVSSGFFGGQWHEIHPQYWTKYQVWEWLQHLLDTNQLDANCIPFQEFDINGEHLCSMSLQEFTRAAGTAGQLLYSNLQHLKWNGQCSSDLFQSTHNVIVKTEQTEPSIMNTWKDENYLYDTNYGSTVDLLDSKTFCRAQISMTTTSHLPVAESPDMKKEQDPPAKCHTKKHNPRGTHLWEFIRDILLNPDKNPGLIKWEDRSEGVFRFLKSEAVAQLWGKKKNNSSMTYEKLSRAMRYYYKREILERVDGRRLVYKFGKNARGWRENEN
The method, boiled down: as §1

The target of a further assay is SPI1 (Homo sapiens, UniProt P17947 1-270). The method, boiled down:
as §1

A further assay addresses SPIB (Homo sapiens, UniProt Q01892 1-262). The method, boiled down: as §1
The target of a further assay is T6, ELK3 (Homo sapiens, UniProt P41970 1-407).
T6 sequence: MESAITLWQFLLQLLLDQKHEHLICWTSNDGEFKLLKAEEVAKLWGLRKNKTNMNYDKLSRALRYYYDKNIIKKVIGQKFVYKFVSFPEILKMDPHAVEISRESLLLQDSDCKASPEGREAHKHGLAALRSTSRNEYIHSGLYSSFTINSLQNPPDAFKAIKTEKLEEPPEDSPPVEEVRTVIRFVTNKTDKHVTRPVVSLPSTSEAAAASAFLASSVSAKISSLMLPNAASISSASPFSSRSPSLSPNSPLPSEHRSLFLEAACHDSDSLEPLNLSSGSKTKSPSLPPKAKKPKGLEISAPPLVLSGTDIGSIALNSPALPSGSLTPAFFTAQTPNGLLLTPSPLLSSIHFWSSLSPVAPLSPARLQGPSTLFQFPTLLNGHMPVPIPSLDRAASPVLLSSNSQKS
The method, boiled down:
as §1

Sequence of ELF1 (P32519 whole entry): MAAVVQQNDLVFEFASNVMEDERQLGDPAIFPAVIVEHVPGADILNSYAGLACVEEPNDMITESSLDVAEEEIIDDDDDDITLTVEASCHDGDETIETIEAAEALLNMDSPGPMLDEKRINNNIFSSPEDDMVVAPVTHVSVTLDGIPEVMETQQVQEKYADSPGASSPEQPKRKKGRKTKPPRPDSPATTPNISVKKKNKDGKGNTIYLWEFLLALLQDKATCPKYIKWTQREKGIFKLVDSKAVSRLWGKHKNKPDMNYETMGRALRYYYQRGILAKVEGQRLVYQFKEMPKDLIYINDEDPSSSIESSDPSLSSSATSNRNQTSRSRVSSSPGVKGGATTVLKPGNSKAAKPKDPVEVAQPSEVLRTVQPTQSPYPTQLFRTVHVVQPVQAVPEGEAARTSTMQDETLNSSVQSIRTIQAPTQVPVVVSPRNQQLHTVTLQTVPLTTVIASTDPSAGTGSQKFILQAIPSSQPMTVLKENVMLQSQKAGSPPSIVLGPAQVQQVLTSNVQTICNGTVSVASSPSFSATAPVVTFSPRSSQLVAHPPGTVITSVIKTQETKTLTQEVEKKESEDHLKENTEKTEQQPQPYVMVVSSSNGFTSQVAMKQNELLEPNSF
Sequence of SPIB (Q01892 whole entry): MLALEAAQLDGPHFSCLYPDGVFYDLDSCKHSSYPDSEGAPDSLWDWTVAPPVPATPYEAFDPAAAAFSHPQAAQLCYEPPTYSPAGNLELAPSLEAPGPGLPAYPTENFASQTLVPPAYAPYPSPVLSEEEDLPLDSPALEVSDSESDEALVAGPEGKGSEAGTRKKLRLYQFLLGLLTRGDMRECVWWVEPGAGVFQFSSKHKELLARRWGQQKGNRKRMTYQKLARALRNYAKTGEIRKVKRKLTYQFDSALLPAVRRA

For CTAGTT, the binding signal with FLI1 is 1.37 fold enrichment (6-mer frequency, TF over GST control); with ELK1 it was 1.4 fold enrichment (6-mer frequency, TF over GST control); with GABPA it was 1.42 fold enrichment (6-mer frequency, TF over GST control); with ERG it was 1.3 fold enrichment (6-mer frequency, TF over GST control); with ELF1, 1.31 fold enrichment (6-mer frequency, TF over GST control); with EHF, 1.23 fold enrichment (6-mer frequency, TF over GST control). The binding signal with SPI1 was 1.34 fold enrichment (6-mer frequency, TF over GST control); with SPIB, 1.48 fold enrichment (6-mer frequency, TF over GST control); with ELK3, 1.21 fold enrichment (6-mer frequency, TF over GST control).

On to TTTATG, for which the binding signal with FLI1 was 1.31 fold enrichment (6-mer frequency, TF over GST control); in the assay with ELK1, 1.21 fold enrichment (6-mer frequency, TF over GST control); with GABPA, 1.4 fold enrichment (6-mer frequency, TF over GST control); in the assay with ERG it was 1.21 fold enrichment (6-mer frequency, TF over GST control); in the assay with ELF1, 1.18 fold enrichment (6-mer frequency, TF over GST control); in the assay with EHF it was 1.34 fold enrichment (6-mer frequency, TF over GST control). Also, the binding signal is 1.34 fold enrichment (6-mer frequency, TF over GST control) with SPI1; 1.29 fold enrichment (6-mer frequency, TF over GST control) with SPIB; 1.34 fold enrichment (6-mer frequency, TF over GST control) in the assay with ELK3.

For the sequence TAGCAC, the binding signal with FLI1 was 1.16 fold enrichment (6-mer frequency, TF over GST control); in the assay with ELK1 it was 1.12 fold enrichment (6-mer frequency, TF over GST control); with GABPA, 1.24 fold enrichment (6-mer frequency, TF over GST control); with ERG, 1.15 fold enrichment (6-mer frequency, TF over GST control); with ELF1 it was 1.15 fold enrichment (6-mer frequency, TF over GST control); in the assay with EHF, 1.16 fold enrichment (6-mer frequency, TF over GST control). Also, the binding signal is 1.06 fold enrichment (6-mer frequency, TF over GST control) with SPI1; 1.15 fold enrichment (6-mer frequency, TF over GST control) in the assay with SPIB; 1.19 fold enrichment (6-mer frequency, TF over GST control) in the assay with ELK3.

In the case of AACCTC, the binding signal with FLI1 was 1.22 fold enrichment (6-mer frequency, TF over GST control); in the assay with ELK1 it was 1.27 fold enrichment (6-mer frequency, TF over GST control); with GABPA, 1.28 fold enrichment (6-mer frequency, TF over GST control); with ERG, 1.23 fold enrichment (6-mer frequency, TF over GST control); with ELF1, 1.29 fold enrichment (6-mer frequency, TF over GST control); in the assay with EHF, 1.2 fold enrichment (6-mer frequency, TF over GST control). Besides, the binding signal was 1.2 fold enrichment (6-mer frequency, TF over GST control) with SPI1; 1.19 fold enrichment (6-mer frequency, TF over GST control) with SPIB; 1.23 fold enrichment (6-mer frequency, TF over GST control) in the assay with ELK3.

As for TATCAC, the binding signal with FLI1 is 1.33 fold enrichment (6-mer frequency, TF over GST control); with ELK1, 1.25 fold enrichment (6-mer frequency, TF over GST control); with GABPA, 1.04 fold enrichment (6-mer frequency, TF over GST control); with ERG, 1.17 fold enrichment (6-mer frequency, TF over GST control); with ELF1 it was 1.3 fold enrichment (6-mer frequency, TF over GST control); in the assay with EHF it was 1.19 fold enrichment (6-mer frequency, TF over GST control). For the same sequence, the binding signal with SPI1 is 1.28 fold enrichment (6-mer frequency, TF over GST control); in the assay with SPIB, 1.22 fold enrichment (6-mer frequency, TF over GST control); in the assay with ELK3, 1.23 fold enrichment (6-mer frequency, TF over GST control).

For the sequence GCGACT, the binding signal in the assay with FLI1 was 1.15 fold enrichment (6-mer frequency, TF over GST control); with ELK1, 1.26 fold enrichment (6-mer frequency, TF over GST control); with GABPA it was 1.13 fold enrichment (6-mer frequency, TF over GST control); with ERG it was 1.24 fold enrichment (6-mer frequency, TF over GST control); in the assay with ELF1 it was 1.22 fold enrichment (6-mer frequency, TF over GST control); with EHF, 1.21 fold enrichment (6-mer frequency, TF over GST control). Besides, the binding signal in the assay with SPI1 is 1.2 fold enrichment (6-mer frequency, TF over GST control); with SPIB, 1.33 fold enrichment (6-mer frequency, TF over GST control); in the assay with ELK3, 1.25 fold enrichment (6-mer frequency, TF over GST control).

For CCTTGA, the binding signal in the assay with FLI1 was 1.26 fold enrichment (6-mer frequency, TF over GST control); in the assay with ELK1, 1.26 fold enrichment (6-mer frequency, TF over GST control); with GABPA it was 1.24 fold enrichment (6-mer frequency, TF over GST control); with ERG it was 1.27 fold enrichment (6-mer frequency, TF over GST control); with ELF1, 1.25 fold enrichment (6-mer frequency, TF over GST control); with EHF, 1.23 fold enrichment (6-mer frequency, TF over GST control). For the same sequence, the binding signal was 1.17 fold enrichment (6-mer frequency, TF over GST control) with SPI1; 1.24 fold enrichment (6-mer frequency, TF over GST control) in the assay with SPIB; 1.4 fold enrichment (6-mer frequency, TF over GST control) in the assay with ELK3.
